Laboratory results: PubChem BioAssay (EPA / NIEHS)
Calls of active or inactive are those of the source. Rule for the calls: active = hit-call score of the fitted dose curve at least 0.9, where 1 is the maximum; inactive = score below 0.9.

Tests used:
Conditions in all cases: mRNA level, 48 h; actives raise or lower the signal
CYP3A5 (gene 1577) = test: LTEA_HepaRG_CYP3A5: Life Technologies and Expression Analysis (LTEA) Assay for CYP3A5 using HepaRG (AID 2283493)
Procedure, shortened: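 mRNA levels were quantified by qRT-PCR on Fluidigm arrays and normalized to three housekeeping genes. Differentiated HepaRG cells received 48 h exposure (top 100 uM, half-log steps, 0.5% DMSO vehicle, duplicate); bidirectional fitting versus DMSO.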

[1] = read-out: Fatty Acid-Binding Protein 1 (FABP1), FABP1 (gene 2168); test: LTEA_HepaRG_FABP1: Life Technologies and Expression Analysis (LTEA) Assay for Fatty Acid-Binding Protein 1 (FABP1) using HepaRG (AID 2283494)
Procedure, shortened: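 Values reflect bidirectional concentration-response fitting of FABP1 mRNA change against 0.5% DMSO controls. Human HepaRG cultures received eight half-log doses (top 100 uM) for 48 h; expression quantified by TaqMan qRT-PCR with housekeeping-gene normalization.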

[2] = read-out: Cytochrome P450 4A22 (Homo sapiens) (UniProt Q5TCH4); test: LTEA_HepaRG_CYP4A22: Life Technologies and Expression Analysis (LTEA) Assay for Cytochrome P450 4A22 (CYP4A22) using HepaRG (AID 2283495)
Procedure, shortened: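 qRT-PCR of CYP4A22 mRNA (Fluidigm TaqMan, normalized to three housekeeping genes) after 48 h chemical exposure of HepaRG cells; 8-point half-log series, top 100 uM, 0.5% DMSO vehicle. Bidirectional curve fitting vs DMSO baseline.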

[3] = read-out: Cytochrome P450 7A1 (Homo sapiens) (UniProt P22680); test: LTEA_HepaRG_CYP7A1: Life Technologies and Expression Analysis (LTEA) Assay for Cytochrome P450 7A1 (CYP7A1) using HepaRG (AID 2283496)
Procedure, shortened: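 HepaRG, 48 h exposure, 8-pt half-log series from 100 uM, 0.5% DMSO vehicle, duplicates. Readout: TaqMan qRT-PCR mRNA vs three housekeeping genes; bidirectional curve fit against DMSO baseline.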

[4] = read-out: Glutathione S-Transferase (GSTA2), GSTA2 (gene 2939); test: LTEA_HepaRG_GSTA2: Life Technologies and Expression Analysis (LTEA) Assay for Glutathione S-Transferase (GSTA2) using HepaRG (AID 2283497)
Procedure, shortened: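 Oxidative-stress marker GSTA2 is quantified by TaqMan qRT-PCR in HepaRG cultures treated 48 h across an eight-point range to 100 uM. Expression is normalized to endogenous controls and compared with 0.5% DMSO vehicle.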

[5] = read-out: Glutamate-cysteine ligase catalytic (GCLC), GCLC (gene 2729); test: LTEA_HepaRG_GCLC: Life Technologies and Expression Analysis (LTEA) Assay for Glutamate-cysteine ligase catalytic (GCLC) using HepaRG (AID 2283498)
Procedure, shortened: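 Oxidative-stress marker GCLC is measured as mRNA change in human HepaRG liver cells after 48 h chemical treatment in 0.5% DMSO, eight concentrations from 100 uM. Activity is fitted bidirectionally against vehicle.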

[6] = read-out: growth arrest and DNA damage 45 (GADD45G), GADD45G (gene 10912); test: LTEA_HepaRG_GADD45G: Life Technologies and Expression Analysis (LTEA) Assay for growth arrest and DNA damage 45 (GADD45G) using HepaRG (AID 2283499)
Procedure, shortened: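 Differentiated human HepaRG cells in serum-free induction medium were exposed for 48 h to 8 half-log concentrations up to 100 uM in 0.5% DMSO, in duplicate. GADD45G mRNA was measured by TaqMan qRT-PCR, normalised to ACTB, GAPDH and POLR2A, and fitted bidirectionally against DMSO.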

[7] = read-out: Glutathione S-transferase M3 (GSTM3), GSTM3 (gene 2947); test: LTEA_HepaRG_GSTM3: Life Technologies and Expression Analysis (LTEA) Assay for Glutathione S-transferase M3 (GSTM3) using HepaRG (AID 2283501)
Procedure, shortened: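 Differentiated HepaRG cells in serum-free induction medium were exposed in duplicate for 48 h to 8 half-log concentrations up to 100 uM in 0.5% DMSO. GSTM3 mRNA was measured by TaqMan qRT-PCR, normalized to ACTB/GAPDH/POLR2A, and fitted bidirectionally versus DMSO.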

[8] = read-out: Heat shock 70 kDa protein 1 (HSPA1A), gene 3303; test: LTEA_HepaRG_HSPA1A: Life Technologies and Expression Analysis (LTEA) Assay for Heat shock 70 kDa protein 1 (HSPA1A) using HepaRG (AID 2283502)
Procedure, shortened: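 HSPA1A expression measured by qRT-PCR with ACTB/GAPDH/POLR2A normalization; curves fitted in both directions relative to DMSO vehicle. Exposure: 48 h in HepaRG cells, duplicate 8-point half-log series from 100 uM, 0.5% DMSO, serum-free induction medium.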

[9] = read-out: Hypoxia-inducible factor 1-alpha (Homo sapiens) (UniProt Q16665); test: LTEA_HepaRG_HIF1A: Life Technologies and Expression Analysis (LTEA) Assay for Hypoxia-inducible factor 1 (HIF1A) Trancription factor using HepaRG (AID 2283503)
Procedure, shortened: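 HIF1A transcript level read by qRT-PCR (ACTB, GAPDH, POLR2A normalization) after 48 h chemical exposure of HepaRG cultures. Eight half-log concentrations, top 100 uM, 0.5% DMSO vehicle, duplicates; bidirectional curve fit against DMSO baseline.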

[10] = read-out: 3-Hydroxy-3-Methylglutaryl-CoA Synthase 2 (HMGCS2), HMGCS2 (gene 3158); test: LTEA_HepaRG_HMGCS2: Life Technologies and Expression Analysis (LTEA) Assay for 3-Hydroxy-3-Methylglutaryl-CoA Synthase 2 (HMGCS2) using HepaRG (AID 2283504)
Procedure, shortened: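 Differentiated human HepaRG cells were exposed in duplicate for 48 h in serum-free induction medium to eight concentrations (top 100 uM, half-log steps, 0.5% DMSO). HMGCS2 mRNA was quantified by TaqMan qRT-PCR, normalised to ACTB, GAPDH and POLR2A, then fitted bidirectionally against DMSO.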

HGF (gene 3082) = test: LTEA_HepaRG_HGF: Life Technologies and Expression Analysis (LTEA) Assay for Hepatocyte Growth Facto (HGF) using HepaRG (AID 2283505)
Procedure, shortened: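 Differentiated human HepaRG cells in serum-free induction medium were exposed in duplicate for 48 h to eight concentrations (top 100 uM, half-log steps, 0.5% DMSO). HGF mRNA was quantified by qRT-PCR, normalized to ACTB, GAPDH and POLR2A.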

[11] = read-out: Insulin Like Growth Factor 1 (IGF1), IGF1 (gene 3479); test: LTEA_HepaRG_IGF1: Life Technologies and Expression Analysis (LTEA) Assay for Insulin Like Growth Factor 1 (IGF1) using HepaRG (AID 2283506)
Procedure, shortened: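 Expression measured by TaqMan qRT-PCR on a Fluidigm array, with three housekeeping genes for normalisation, after 48 h treatment of HepaRG cells. Top concentration 100 uM with half-log steps, 0.5% DMSO vehicle, bidirectional fit.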

[12] = read-out: Intercellular Adhesion Molecule 1 (ICAM1), ICAM1 (gene 3383); test: LTEA_HepaRG_ICAM1: Life Technologies and Expression Analysis (LTEA) Assay for Intercellular Adhesion Molecule 1 (ICAM1) using HepaRG (AID 2283507)
Procedure, shortened: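 Differentiated HepaRG cells in serum-free induction medium were exposed in duplicate for 48 h to eight half-log concentrations up to 100 uM in 0.5% DMSO. Transcript levels were measured by qRT-PCR normalized to ACTB, GAPDH and POLR2A; bidirectional fits relative to DMSO.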

[13] = read-out: Insulin-like growth factor-binding protein 1 (IGFBP1), IGFBP1 (gene 3484); test: LTEA_HepaRG_IGFBP1: Life Technologies and Expression Analysis (LTEA) Assay for Insulin-like growth factor-binding protein 1 (IGFBP1) using HepaRG (AID 2283508)
Procedure, shortened: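 Differentiated human HepaRG cells in serum-free induction medium were exposed in duplicate for 48 h to eight concentrations, top 100 uM with half-log dilutions, in 0.5% DMSO. Transcript levels came from qRT-PCR normalised to ACTB, GAPDH and POLR2A, fitted bidirectionally against DMSO.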

[14] = read-out: Interleukin 6 (IL6), IL6 (gene 3569); test: LTEA_HepaRG_IL6: Life Technologies and Expression Analysis (LTEA) Assay for Interleukin 6 (IL6) using HepaRG (AID 2283509)
Procedure, shortened: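 Changes in IL6 mRNA, up or down relative to 0.5% DMSO controls, were derived from concentration-response curves in human HepaRG cells treated for 48 h at up to 100 uM, with ACTB, GAPDH and POLR2A as normalizers.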

[15] = read-out: Interleukin 6 Receptor (IL6R), IL6R (gene 3570); test: LTEA_HepaRG_IL6R: Life Technologies and Expression Analysis (LTEA) Assay for Interleukin 6 Receptor (IL6R) using HepaRG (AID 2283510);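 for AC50: TaqMan qRT-PCR signal normalized to ACTB GAPDH and POLR2A housekeeping genes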
Procedure, shortened: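 IL6R transcript level by qRT-PCR after 48 h chemical exposure (8-point, half-log, max 100 uM, 0.5% DMSO vehicle) of HepaRG cells in serum-free induction medium. Normalized to three housekeeping genes; curves fitted in both directions relative to DMSO.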

[16] = read-out: Potassium channel subfamily K member 1 (KCNK1), KCNK1 (gene 3775); test: LTEA_HepaRG_KCNK1: Life Technologies and Expression Analysis (LTEA) Assay for Potassium channel subfamily K member 1 (KCNK1) using HepaRG (AID 2283511)
Procedure, shortened: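 Human HepaRG cultures receive test chemicals for 48 h in 0.5% DMSO, top concentration 100 uM with half-log dilutions. Induction or suppression of KCNK1 mRNA relative to DMSO is derived by bidirectional fitting of qRT-PCR data.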

[17] = read-out: Keratin 19 (KRT19), KRT19 (gene 3880); test: LTEA_HepaRG_KRT19: Life Technologies and Expression Analysis (LTEA) Assay for Keratin 19 (KRT19) using HepaRG (AID 2283512)
Procedure, shortened: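 Differentiated human HepaRG cells, plated 48 h, were exposed in duplicate for 48 h in serum-free induction medium to eight half-log concentrations up to 100 uM in 0.5% DMSO. KRT19 mRNA was quantified by qRT-PCR, normalized to ACTB, GAPDH and POLR2A, and fitted bidirectionally versus DMSO.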

[18] = read-out: JUN Transcription Factor, JUN (gene 3725); test: LTEA_HepaRG_JUN: Life Technologies and Expression Analysis (LTEA) Assay for JUN Transcription Factor using HepaRG (AID 2283513)
Procedure, shortened: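 mRNA measured by TaqMan qRT-PCR after 48 h chemical exposure of HepaRG cultures; normalization to three housekeeping genes. Duplicate eight-point half-log curves from 100 uM in 0.5% DMSO; gain or loss fitted against DMSO baseline.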

Measured: AC50

Hypoxia-inducible factor 1-alpha (Homo sapiens), sequence (Q16665 whole entry, looked up): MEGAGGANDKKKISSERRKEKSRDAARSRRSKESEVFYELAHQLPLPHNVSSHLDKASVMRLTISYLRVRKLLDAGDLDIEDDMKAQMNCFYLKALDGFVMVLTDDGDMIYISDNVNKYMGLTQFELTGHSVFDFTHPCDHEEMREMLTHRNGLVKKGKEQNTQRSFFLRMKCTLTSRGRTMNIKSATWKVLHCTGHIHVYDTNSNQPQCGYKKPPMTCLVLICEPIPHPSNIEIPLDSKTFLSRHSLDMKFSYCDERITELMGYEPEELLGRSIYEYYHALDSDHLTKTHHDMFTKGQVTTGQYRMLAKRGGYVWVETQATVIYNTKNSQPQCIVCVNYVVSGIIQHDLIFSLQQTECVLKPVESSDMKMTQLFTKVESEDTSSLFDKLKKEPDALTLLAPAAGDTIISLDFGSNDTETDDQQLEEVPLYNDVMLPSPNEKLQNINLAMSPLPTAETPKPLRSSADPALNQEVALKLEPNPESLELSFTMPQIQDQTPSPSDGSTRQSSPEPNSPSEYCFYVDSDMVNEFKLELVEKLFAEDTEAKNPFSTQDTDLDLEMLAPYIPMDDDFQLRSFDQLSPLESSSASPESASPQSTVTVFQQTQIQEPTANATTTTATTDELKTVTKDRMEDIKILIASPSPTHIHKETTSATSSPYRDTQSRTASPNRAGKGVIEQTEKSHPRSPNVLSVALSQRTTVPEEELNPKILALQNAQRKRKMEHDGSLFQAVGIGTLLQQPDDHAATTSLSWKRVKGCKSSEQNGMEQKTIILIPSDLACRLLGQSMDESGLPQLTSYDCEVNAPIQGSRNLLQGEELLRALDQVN

O=C1C2(Cl)C3(Cl)C4(Cl)C(Cl)(Cl)C5(Cl)C3(Cl)C1(Cl)C5(Cl)C24Cl (stereo not drawn)
active: CYP3A5 (gene 1577) 92.4 µM | [1] 93.5 µM | [2] 24.1 µM | [3] 20.6 µM | [4] 22.9 µM | [5] 93.3 µM | [6] 59 µM | [8] 91.9 µM | [9] 92.5 µM | [10] 24.2 µM | [11] 23.8 µM | [12] 91.4 µM | [13] 84 µM | [14] 91.7 µM | [15] 90.8 µM | [17] 93.5 µM | [18] 91.1 µM
inactive: [7] | HGF (gene 3082) | [16]

O=C(O)C(F)(F)C(F)(F)C(F)(F)C(F)(F)C(F)(F)C(F)(F)F
inactive: CYP3A5 (gene 1577) | [3] | [4] | [5] | [6] | [7] | [8] | [9] | HGF (gene 3082) | [11] | [12] | [13] | [14] | [15] | [16] | [17] | [18]
active: [1] 22.5 µM | [2] 21.4 µM | [10] 22 µM

O=c1[nH]c(=O)[nH]c(=O)[nH]1
inactive: CYP3A5 (gene 1577) | [1] | [2] | [3] | [4] | [5] | [6] | [7] | [8] | [9] | [10] | HGF (gene 3082) | [11] | [12] | [13] | [14] | [15] | [16] | [17] | [18]

C=C(C)C(=O)[O][Sn]([CH2]CCC)([CH2]CCC)[CH2]CCC
active: CYP3A5 (gene 1577) 4.68 µM | [5] 4.01 µM | [6] 1.21 µM | [8] 89.6 µM | [9] 5.19 µM | [10] 2.69 µM | HGF (gene 3082) 72 µM | [11] 1.2 µM | [12] 2.12 µM | [13] 2.66 µM | [14] 3.28 µM | [18] 6.54 µM
inactive: [1] | [4] | [7] | [15] | [16] | [17]
